According to PubChem BioAssay (NCATS):
Records with an inconclusive call do not appear. Active and inactive are the calls of the source. Calls come from the whole dose curve; as a rule, active = well fitted curve in the direction sought with a large enough effect; inconclusive = small, poorly fitted or top-dose-only effect, or another doubt; inactive = no such curve, though single readings can be large; an effect the other way counts as inactive or inconclusive.

Key:
[1] = biological target: Glutathione peroxidase 1 (Homo sapiens) (UniProt P07203); assay: Primary qHTS Assay for Inhibitors of Recombinant Selenoprotein Glutathione Peroxidase 1 (GPX1) (AID 1845191); note: nearly all actives have a fitted effect of over 65% in size; for activity, negative = inhibition: % is set by controls: 0 for no effect and ±100 for the full control effect
Chain of Glutathione peroxidase 1 (Homo sapiens) (P07203 whole entry, looked up): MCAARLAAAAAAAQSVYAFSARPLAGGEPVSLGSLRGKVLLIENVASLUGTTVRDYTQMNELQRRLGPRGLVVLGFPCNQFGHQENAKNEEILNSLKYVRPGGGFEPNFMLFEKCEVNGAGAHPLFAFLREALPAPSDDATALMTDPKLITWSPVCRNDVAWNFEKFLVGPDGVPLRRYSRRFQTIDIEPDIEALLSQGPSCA
Outline: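 NADPH consumption tracked by fluorescence at 340/450 nm between t=0 and t=15 min, room temperature. Final mix: 10 nM GPX1, 100 nM glutathione reductase, 1 mM GSH, 0.5 mM NADPH, 0.5 mM cumene hydroperoxide, 0.01% BSA; 30 min compound–enzyme preincubation.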

[2] = biological target: Phospholipid hydroperoxide glutathione peroxidase GPX4 (Homo sapiens) (UniProt P36969); assay: Primary qHTS Assay for Inhibitors of Recombinant Selenoprotein Glutathione Peroxidase 4 (GPX4) (AID 1845192); note: nearly all actives have a fitted effect of over 65% in size; for activity change, negative = inhibition: series mostly up to about 50 µM; % is set by controls: 0 for no effect and ±100 for the full control effect
Chain of Phospholipid hydroperoxide glutathione peroxidase GPX4 (Homo sapiens) (P36969 whole entry, looked up): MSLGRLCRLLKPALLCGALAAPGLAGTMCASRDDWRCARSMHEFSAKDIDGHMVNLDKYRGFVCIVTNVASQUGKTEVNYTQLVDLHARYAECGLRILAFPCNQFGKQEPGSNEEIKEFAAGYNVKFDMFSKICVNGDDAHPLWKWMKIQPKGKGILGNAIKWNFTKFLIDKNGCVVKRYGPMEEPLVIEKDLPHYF
Outline: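 NADPH consumption followed by fluorescence at 340/450 nm, t=0 and after 15 min at room temperature. Reaction started with cumene hydroperoxide (0.5 mM final) after 30 min compound–GPX4 preincubation; final 200 nM GPX4, 100 nM GR, 1 mM GSH, 0.5 mM NADPH.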

[3] = biological target: Luciferin 4-monooxygenase (Photinus pyralis) (UniProt P08659); assay: Primary firefly luciferase (FLuc) qHTS assay for identification of artifact compounds. (AID 1845220); note: nearly all actives have a fitted effect of over 60% in size;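 for activity change, negative = inhibition: series mostly up to about 54 µM; plate controls were DMSO vehicle for no effect and no enzyme for full effect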
Outline: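 FLuc 10 nM; luciferin 10 uM; ATP 10 uM; Tris-acetate pH 7.6, Mg-acetate 10 mM; 15 min RT preincubation; 5 min reaction; luminescence.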

[4] = Primary fluorescence-based thiol-reactive (MSTI) qHTS assay for identification of artifact compounds. (AID 1845221); note: nearly all actives have a fitted effect of over 65% in size; note: potency is the fitted concentration of half-maximal effect;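 for activity change, negative = thiol reactive: series mostly up to about 54 µM; thiol-reactive compounds lower the probe fluorescence signal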
Outline: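 First, 4 uM MSTI in 2% DMSO/PBS pH 7.4 was dispensed; next, compounds were added; then plates sat 1 h at room temperature without light. Finally, emission at 598 nm was recorded.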

[5] = system: Nanoluciferase (engineered Oplophorus gracilirostris luciferase); assay: Primary Nanoluciferase (NLuc) qHTS assay for identification of artifact compounds. (AID 1845222);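 note: NLuc secreted into diluted conditioned medium of S16 cells; series mostly up to about 54 µM; 0% = DMSO and -100% = no enzyme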
Outline: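 NLuc from S16 cell medium (1:55) plus test compounds, 15 min, room temperature. Luminescence after Nano-Glo (1:100) addition, 5 min.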

CC(=O)OCC1(O)CCC2C(COC3OC(CO)C(O)C(O)C3OC(=O)/C=C/c3ccc(O)cc3)=COC(OC(=O)CC(C)C)C21 (centres undefined)
inactive: Potency [1] | Potency [2] | Potency [3] | Potency [4]

C[C@@H]1CC[C@]2(C(=O)OC3OC(CO)C(O)C(O)C3O)CC[C@]3(C)C(=CCC4[C@@]5(C)CC[C@H](O)[C@](C)(C(=O)O)C5CC[C@]43C)C2[C@]1(C)O (some centres undefined)
inactive: Potency [1] | Potency [2] | Potency [3] | Potency [4] | Potency [5]

CN1CCc2nc(C(=O)N[C@@H]3C[C@@H](C(=O)N(C)C)CC[C@@H]3NC(=O)C(=O)Nc3ccc(Cl)cn3)sc2C1
inactive: Potency [1] | Potency [2] | Potency [3] | Potency [4] | Potency [5]

COC(=O)C1=COC(O[C@@H]2O[C@H](CO)[C@@H](O)[C@H](O)[C@H]2O)[C@H]2[C@@H]1[C@H](OC(=O)CCc1ccc(O)cc1)C[C@]2(C)O (some centres undefined)
inactive: Potency [1] | Potency [2] | Potency [3] | Potency [4] | Potency [5]

COC1C(=O)CCC2(CO2)C1(O)C1(C)OC1CC=C(C)C (centres undefined)
active: Potency [4] 11.9 µM
inactive: Potency [1] | Potency [2] | Potency [3] | Potency [5]

C=C1CCC2C(C)(C(=O)O)CCCC2(C)C1CCC(C)CC(=O)O (centres undefined)
inactive: Potency [1] | Potency [2] | Potency [3] | Potency [4] | Potency [5]

C[C@@H]1O[C@@H](O[C@H]2[C@H](OC(=O)[C@]34CCC(C)(C)C[C@H]3C3=CCC5[C@@]6(C)C[C@H](O)[C@H](O[C@@H]7O[C@H](CO)[C@@H](O[C@H]8OC[C@](O)(CO)[C@H]8O)[C@H](O)[C@H]7O)[C@@](C)(CO)C6[C@H](O)C[C@@]5(C)[C@]3(C)C[C@H]4O)OC[C@H](O)[C@@H]2O)[C@H](O)[C@H](O)[C@H]1O[C@@H]1OC[C@@H](O)[C@H](O[C@@H]2OC[C@](O)(CO)[C@H]2O)[C@H]1O (some centres undefined)
inactive: outcome [1] inactive [at 9.52 µM] | outcome [2] inactive [at 9.73 µM] | outcome [3] inactive [at 11.6 µM] | activity change, negative = thiol reactive [4] 502% [at 11.5 µM] | activity, negative = inhibition [5] 3.67% [at 11.6 µM]

CC(=O)N1CCN(C(=O)Cc2ccc(Nc3ncc(F)c(Nc4ccc(C(=O)Nc5ccccc5Cl)cc4)n3)cc2)CC1
inactive: Potency [1] | Potency [2] | Potency [3] | Potency [4] | Potency [5]

COC(=O)C[C@H]1[C@]2(C)C3=C(C)[C@H](c4ccoc4)C[C@H]3O[C@@H]2[C@H](OC(C)=O)C2[C@](C)(C(=O)OC)C=CC(=O)[C@@]21C (some centres undefined)
inactive: Potency [1] | Potency [2] | Potency [3] | Potency [5]
active: Potency [4] 13 µM

O=C(Cc1ccc(-c2ccccc2)cc1)NC1CCC1
inactive: Potency [1] | Potency [2] | Potency [3] | Potency [4] | Potency [5]

CC(=O)O[C@@H]1[C@@H](O)[C@H](O[C@H]2CC[C@]34C[C@]35CC[C@]3(C)[C@@H]([C@@]6(C)CC[C@@H](C(C)(C)O)O6)[C@@H](O)C[C@@]3(C)[C@@H]5C[C@H](O[C@@H]3O[C@H](CO)[C@@H](O)[C@H](O)[C@H]3O)[C@H]4C2(C)C)OC[C@H]1O
inactive: Potency [1] | Potency [2] | Potency [3] | Potency [4] | Potency [5]

CC[C@H](CO)Nc1nc(NCc2ccc(-c3ccccn3)cc2)c2ncn(C(C)C)c2n1
inactive: Potency [1] | Potency [2] | Potency [3] | Potency [4] | Potency [5]

CC1CCC2C(C)(C)[C@@H](O)CC[C@]2(C)C12Cc1c(O)cc3c(c1O2)CN(C(CCC(=O)O)C(=O)O)C3=O (some centres undefined)
inactive: Potency [1] | Potency [2] | Potency [3] | Potency [4] | Potency [5]

C/C=C1\[C@H](OC2OC(COC3OC(CO)C(O)C(O)C3O)C(O)C(O)C2O)OC=C(C(=O)OC)[C@H]1CC(=O)OCCc1ccc(O)cc1 (some centres undefined)
inactive: Potency [1] | Potency [2] | Potency [3] | Potency [5]
active: Potency [4] 5.61 µM

COc1cc(N2CCOCC2)ccc1Nc1ncc(Cl)c(Nc2ccccc2NS(C)(=O)=O)n1
inactive: Potency [1] | Potency [2] | Potency [3] | Potency [5]
active: Potency [4] 1.34 µM

O=C(O)CCCCCC[C@H]1C(=O)NC(=O)N1CC[C@@H](O)C1CCCCC1
inactive: Potency [1] | Potency [2] | Potency [3] | Potency [4] | Potency [5]

COc1cccc(C(=O)N2CCN(C(=O)COc3cccc(C)c3)CC2)c1OC
inactive: Potency [1] | Potency [2] | Potency [3] | Potency [4] | Potency [5]

CC(=O)O[C@H]1CC(C)(C)CC2[C@@]13[C@H](O)C[C@]1(C)[C@@]2(CCC2[C@@]4(C)CC[C@H](O[C@@H]5OC[C@H](O[C@@H]6O[C@H](CO)[C@@H](O)[C@H](O)[C@H]6O[C@@H]6OC[C@@H](O)[C@H](O)[C@H]6O)[C@H](O)[C@H]5O[C@@H]5O[C@H](CO)[C@@H](O)[C@H](O)[C@H]5O)C(C)(C)C4CC[C@]21C)O[C@@H]3O (some centres undefined)
inactive: Potency [1] | Potency [2] | activity change, negative = inhibition [3] -0.127% [at 11.6 µM] | activity change, negative = thiol reactive [4] 93.4% [at 11.5 µM] | activity, negative = inhibition [5] 2.06% [at 11.6 µM]

C[C@@H]1O[C@@H](O[C@H]2[C@@H]3C=CO[C@@H](O[C@@H]4O[C@H](CO)[C@@H](O)[C@H](O)[C@H]4O)[C@@H]3[C@@]3(CO)O[C@@H]23)[C@H](OC(=O)/C=C/c2ccccc2)[C@H](O)[C@H]1O
inactive: Potency [1] | Potency [2] | Potency [3] | Potency [5]
active: Potency [4] 7.93 µM
